Data as given in PubChem BioAssay AID430 (Sanford-Burnham Center for Chemical Genomics, 2006).
The whole screen tested about 63,000 compounds, of which about 1,100 (1.7%) were called active. This is one part of a sample in which actives are shown more often than they occur. Potency and affinity values are given separately. Values without a mark were called inactive. Rule as the data show it: active = cytotoxicity above about 50%; inactive = the rest.

Test: cytotoxicity in HPDE-C7 cells, cell-based, fluorescence, HTS (AID 430);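 also: cells exposed to compound for 48 hours before viability readout; 0% = vehicle and 100% = reference cytotoxic drug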
Conditions: HPDE-C7 pancreatic duct cells viability, at 10 µM, stronger effect = higher value

SMILES | cytotoxicity
Fc1ccc(-c2nnc(-c3ccc(Cl)cc3Cl)o2)cc1 | 1.1%
COc1ccc(C2C(C#N)=C(SC)NC3=C2C(=O)CC(C)(C)C3)cc1 (configuration not stated) | -11.2%
O=C(Cc1ccc(-c2ccccc2)cc1)NCCN1CCOCC1 | -11.8%
CCCSc1nc2c(cnn2-c2ccc(F)cc2)c(=O)[nH]1 | -9.3%
CCCc1nc(SCC(=O)N2CCCc3ccccc32)c2c(=O)n(C)c(=O)n(C)c2n1 | 77% (active)
O=C(NCC1CCCO1)C1CCC(CNS(=O)(=O)c2ccccc2)CC1 (configuration not stated) | 13.6%
CCC(C)NC(=O)c1c(N)n(/N=C/c2cccnc2)c2nc3ccccc3nc12 (configuration not stated) | 41.4%
CC1=C(C#N)C(c2cn(-c3ccccc3)nc2-c2cccs2)C(C#N)=C(C)N1 | 41.2%
CCc1n[nH]c2c1/C(=N\O)CC(c1ccccc1)C2 (configuration not stated) | -1.4%
CC1CCCN(c2nc3ccccc3nc2C(C#N)S(=O)(=O)c2ccccc2)C1 (configuration not stated) | 52.3% (active)
COc1cccc(-n2nnnc2SCC(=O)c2cc(OC)ccc2OC)c1 | -12.2%
N#CCC(=O)N1CCn2c1nc1ccccc12 | -11.2%
CN1CCN(c2nc(-c3ccccc3)nc3c2oc2ccccc23)CC1 | -10%
CCCOC(=O)CSC1=C(C#N)C(c2ccc3c(c2)OCO3)CC(=O)N1 (configuration not stated) | 65.3% (active)
O=C1c2ccccc2C(=O)N1CCc1nc2ccccc2c(=O)n1CCCn1ccnc1 | -20.5%
CCOC(=O)c1[nH]c2c(c1C)C(=O)CC(c1ccc(OC)c(OC)c1)C2 (configuration not stated) | -13.8%
O=C(O)C1CCCN(S(=O)(=O)c2ccc(F)cc2)C1 (configuration not stated) | -13.4%
Cn1c(=O)c2c(ncn2CC(=O)N2CCCc3ccccc32)n(C)c1=O | -15.8%
CC(C)Oc1ccccc1C1CC(=O)Nc2cc3c(cc21)OCO3 (configuration not stated) | 39.1%
CCOC(=O)c1[nH]c(C)c(C(=O)Nc2cc(OC)ccc2OC)c1C | 43.5%
Clc1ccc(OCc2nc(-c3ccccn3)no2)c(Br)c1 | 4.3%
CCc1[nH]c(C)c(C(C)=O)c1C | 59.8% (active)
CC(=O)c1sc(-c2c(C)nc3sccn23)nc1C1CCCC1 | 4.9%
Cc1cccc(NC(=O)C2CCCN(S(=O)(=O)c3cccc4cccnc34)C2)c1 (configuration not stated) | -12.3%
O=C(CCNS(=O)(=O)c1cccs1)Nc1ccccc1F | -34.3%
O=c1c2c3nc4ccccc4nc3n(-c3ccc4c(c3)OCCO4)c2ncn1CC1CCCO1 (configuration not stated) | 0.3%
CCCCC(=O)c1c(O)c2ccccc2oc1=O | 9.3%
